Measurements: PubChem BioAssay (Tox21)
A number with no mark means an inactive call. Results filed as inconclusive are left out. Entries that show only a call come without a potency. Activity calls are given as the source filed them. Unless noted, calls follow the shape of the dose curve; as a rule, active = well fitted curve in the direction sought with a large enough effect in the repeat runs; inconclusive = weak or mixed curves; inactive = no such curve, though single readings can be large; an effect the other way counts as inactive or inconclusive.

Columns and labels:
[1] = target: Thyrotropin-releasing hormone receptor (Homo sapiens) (UniProt P34981); test: qHTS assay to identify small molecule agonists of the thyrotropin-releasing hormone receptor (TRHR) signaling pathway (AID 1346891; calls by dose curve; also: series mostly up to about 58 µM)
Thyrotropin-releasing hormone receptor (Homo sapiens), sequence (P34981 whole entry, looked up): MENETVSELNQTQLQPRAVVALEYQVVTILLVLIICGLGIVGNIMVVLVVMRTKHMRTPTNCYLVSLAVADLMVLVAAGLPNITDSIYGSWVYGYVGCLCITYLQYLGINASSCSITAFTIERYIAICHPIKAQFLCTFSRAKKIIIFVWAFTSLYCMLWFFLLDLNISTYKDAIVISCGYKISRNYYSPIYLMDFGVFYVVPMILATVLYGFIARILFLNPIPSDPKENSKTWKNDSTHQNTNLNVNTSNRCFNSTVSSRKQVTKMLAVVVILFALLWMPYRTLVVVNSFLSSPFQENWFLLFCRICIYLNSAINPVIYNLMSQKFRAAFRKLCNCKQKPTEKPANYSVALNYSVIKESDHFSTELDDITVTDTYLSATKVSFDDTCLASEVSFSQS
Method in brief: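 Readout was intracellular calcium fluorescence in TRHR-Hek293 cells. Cells were incubated 18 h, dye-loaded 2 h at 37 °C, and treated with compound in agonist mode.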

[2] = Human pregnane X receptor (PXR) small molecule agonists, qHTS cell viability counter screen (AID 1346977); also: nearly all actives have a fitted effect of over 50% in size
Method in brief: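 In each well, the PXR reporter HepG2 line was checked for viability: CellTiter-Fluor reagent added 23hr post-dosing, fluorescence read after 1hr incubation at 37C.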

[3] = Caspase-3/7 induction in HepG2 cells by small molecules, qHTS assay (AID 1346978); also: nearly all actives have a fitted effect of over 15% in size
Method in brief: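 Wild-type HepG2 cells (2,000/well) were settled 5 h at 37 C, 5% CO2, then exposed to compounds in DMSO for 17 h. Caspase-3/7 activity was read by luminescence 30 min after adding Caspase-Glo 3/7 reagent at room temperature.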

[4] = Caspase-3/7 induction in CHO-K1 cells by small molecules, qHTS cell viability counter screen (AID 1346979); also: nearly all actives have a fitted effect of over 35% in size
Method in brief: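 Following a 5hr settling period, CHO-K1 cells at 1,500 per well received DMSO-dissolved compounds. Cell viability was quantified 16hr later by CellTiter-Fluor fluorescence, measured after 1hr with reagent at 37C.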

[5] = Caspase-3/7 induction in CHO-K1 cells by small molecules, qHTS assay (AID 1346980); also: nearly all actives have a fitted effect of over 15% in size
Method in brief: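 Wild-type cells were seeded at 1,500 per well and settled 5 hr at 37 C, 5% CO2, then exposed to DMSO-dissolved compounds for 17 hr. Caspase-Glo 3/7 reagent was added, and luminescence was read after 30min at room temperature.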

[6] = Caspase-3/7 induction in HepG2 cells by small molecules, qHTS cell viability counter screen (AID 1346981); also: series mostly up to about 92 µM; nearly all actives have a fitted effect of over 30% in size
Method in brief: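 Fluorescence read-out of live-cell protease activity (CellTiter-Fluor) after 1 hr with reagent. This was measured in the same wells as the caspase-3/7 luminescence, on HepG2 cells exposed to DMSO-dissolved compounds for 16 hr at 37 C.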

[7] = target: Acetylcholinesterase (Homo sapiens) (UniProt P22303); test: Acetylcholinesterase (AChE) small molecule antagonists: enzyme-based qHTS assay (AID 1347397; calls by dose curve; also: nearly all actives have a fitted effect of over 55% in size; also: potency is read from the fitted curve at half-maximal effect); conditions: Potency: AChE enzyme activity inhibition
Method in brief: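 Tox21 library chemicals are tested in qHTS format against recombinant human AChE. The enzyme, dispensed at 50 mU/mL, sits with compound for 30 min at room temperature. A DTNB–acetylthiocholine cocktail follows, and colour is read after 10 min.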

[8] = target: Acetylcholinesterase (Homo sapiens) (UniProt P22303); test: Acetylcholinesterase (AChE) small molecule antagonists: fluorescence cell-based qHTS assay (AID 1347398; calls by dose curve; also: nearly all actives have a fitted effect of over 50% in size; also: potency is read from the fitted curve at half-maximal effect); conditions: Potency: AChE activity
Method in brief: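 Cellular AChE inhibition: SH-SY5Y cells treated with test chemical for 30 min at 37 C, then acetylthiocholine hydrolysis followed over 40 min at room temperature via thiocholine-reactive Thiolite Green fluorescence (490/520 nm).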

[9] = target: Acetylcholinesterase (Homo sapiens) (UniProt P22303); test: Acetylcholinesterase (AChE) small molecule antagonists: enzyme-based qHTS assay with human liver microsomes (AID 1347399; calls by dose curve; also: nearly all actives have a fitted effect of over 60% in size); conditions: Potency: qHTS inhibition
Method in brief: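 Recombinant human AChE (50 mU/mL in the enzyme mix) and human liver microsomes (0.25 mg/mL final) were preincubated with compound and NADPH (0.25 mg/mL final) for 30 min at 37 C. Acetylthiocholine/DTNB was then added; thiocholine was read colorimetrically after 10 min at room temperature.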

[10] = target: Cytochrome P450 2D6 (Homo sapiens) (UniProt P10635); test: Cytochrome P450 Family 2 Subfamily D Member 6 (CYP2D6) small molecule antagonists: luciferase reporter qHTS assay (AID 1671196); also: nearly all actives have a fitted effect of over 50% in size; also: potency is read from the fitted curve at half-maximal effect
Cytochrome P450 2D6 (Homo sapiens), sequence (P10635 whole entry, looked up): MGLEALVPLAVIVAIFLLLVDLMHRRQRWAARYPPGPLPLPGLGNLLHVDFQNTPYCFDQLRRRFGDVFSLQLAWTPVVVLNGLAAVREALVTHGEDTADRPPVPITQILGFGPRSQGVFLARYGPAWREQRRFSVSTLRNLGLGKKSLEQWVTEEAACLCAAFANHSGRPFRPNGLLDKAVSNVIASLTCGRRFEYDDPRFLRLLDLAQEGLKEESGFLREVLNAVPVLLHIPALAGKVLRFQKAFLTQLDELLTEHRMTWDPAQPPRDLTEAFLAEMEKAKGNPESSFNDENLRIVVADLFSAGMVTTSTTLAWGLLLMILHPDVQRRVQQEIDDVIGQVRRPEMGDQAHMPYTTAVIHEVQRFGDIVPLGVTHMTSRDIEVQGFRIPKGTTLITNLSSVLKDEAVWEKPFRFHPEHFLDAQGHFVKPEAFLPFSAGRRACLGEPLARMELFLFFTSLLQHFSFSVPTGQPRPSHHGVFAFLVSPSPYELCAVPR
Method in brief: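 Luminogenic proluciferin substrate, CYP2D6 enzyme; 10 min RT preincubation with compound, NADPH regeneration system added, 1 h RT. Stop/detection reagent, 20 min RT, luminescence read (RLU). Signal proportional to CYP activity.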

[11] = target: Cytochrome P450 1A2 (Homo sapiens) (UniProt P05177); test: Cytochrome P450 Family 1 Subfamily A Member 2 (CYP1A2) small molecule antagonists: luciferase reporter qHTS assay (AID 1671199); also: potency is read from the fitted curve at half-maximal effect; nearly all actives have a fitted effect of over 50% in size
Cytochrome P450 1A2 (Homo sapiens), sequence (P05177 whole entry, looked up): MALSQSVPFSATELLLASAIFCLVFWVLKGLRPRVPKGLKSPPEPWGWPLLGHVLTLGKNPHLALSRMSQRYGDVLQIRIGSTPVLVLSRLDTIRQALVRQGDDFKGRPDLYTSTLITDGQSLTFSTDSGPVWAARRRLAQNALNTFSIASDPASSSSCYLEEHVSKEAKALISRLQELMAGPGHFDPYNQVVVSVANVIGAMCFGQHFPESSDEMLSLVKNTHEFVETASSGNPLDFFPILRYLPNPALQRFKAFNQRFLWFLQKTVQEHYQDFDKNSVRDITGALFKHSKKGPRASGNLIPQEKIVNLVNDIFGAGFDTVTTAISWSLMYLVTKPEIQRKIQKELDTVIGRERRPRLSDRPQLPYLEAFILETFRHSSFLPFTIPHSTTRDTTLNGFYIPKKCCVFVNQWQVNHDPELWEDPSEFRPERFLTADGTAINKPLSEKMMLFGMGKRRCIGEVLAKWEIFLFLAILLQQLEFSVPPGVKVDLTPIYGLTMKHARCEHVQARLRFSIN
Method in brief: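 Luminescence readout (relative luminescence units) after luciferin detection reagent, 20 min RT. Preceded by 1 h room-temperature CYP1A2 reaction with NADPH regeneration solution following 10 min compound preincubation with enzyme and proluciferin substrate. Furafylline positive control.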

[12] = target: Voltage-gated inwardly rectifying potassium channel KCNH2 (Homo sapiens) (UniProt Q12809); test: Human Ether-a-go-go-Related Gene (hERG) channel small molecule antagonists: fluorescence cell-based qHTS assay (AID 1671200)
Voltage-gated inwardly rectifying potassium channel KCNH2 (Homo sapiens), sequence (Q12809 whole entry, looked up): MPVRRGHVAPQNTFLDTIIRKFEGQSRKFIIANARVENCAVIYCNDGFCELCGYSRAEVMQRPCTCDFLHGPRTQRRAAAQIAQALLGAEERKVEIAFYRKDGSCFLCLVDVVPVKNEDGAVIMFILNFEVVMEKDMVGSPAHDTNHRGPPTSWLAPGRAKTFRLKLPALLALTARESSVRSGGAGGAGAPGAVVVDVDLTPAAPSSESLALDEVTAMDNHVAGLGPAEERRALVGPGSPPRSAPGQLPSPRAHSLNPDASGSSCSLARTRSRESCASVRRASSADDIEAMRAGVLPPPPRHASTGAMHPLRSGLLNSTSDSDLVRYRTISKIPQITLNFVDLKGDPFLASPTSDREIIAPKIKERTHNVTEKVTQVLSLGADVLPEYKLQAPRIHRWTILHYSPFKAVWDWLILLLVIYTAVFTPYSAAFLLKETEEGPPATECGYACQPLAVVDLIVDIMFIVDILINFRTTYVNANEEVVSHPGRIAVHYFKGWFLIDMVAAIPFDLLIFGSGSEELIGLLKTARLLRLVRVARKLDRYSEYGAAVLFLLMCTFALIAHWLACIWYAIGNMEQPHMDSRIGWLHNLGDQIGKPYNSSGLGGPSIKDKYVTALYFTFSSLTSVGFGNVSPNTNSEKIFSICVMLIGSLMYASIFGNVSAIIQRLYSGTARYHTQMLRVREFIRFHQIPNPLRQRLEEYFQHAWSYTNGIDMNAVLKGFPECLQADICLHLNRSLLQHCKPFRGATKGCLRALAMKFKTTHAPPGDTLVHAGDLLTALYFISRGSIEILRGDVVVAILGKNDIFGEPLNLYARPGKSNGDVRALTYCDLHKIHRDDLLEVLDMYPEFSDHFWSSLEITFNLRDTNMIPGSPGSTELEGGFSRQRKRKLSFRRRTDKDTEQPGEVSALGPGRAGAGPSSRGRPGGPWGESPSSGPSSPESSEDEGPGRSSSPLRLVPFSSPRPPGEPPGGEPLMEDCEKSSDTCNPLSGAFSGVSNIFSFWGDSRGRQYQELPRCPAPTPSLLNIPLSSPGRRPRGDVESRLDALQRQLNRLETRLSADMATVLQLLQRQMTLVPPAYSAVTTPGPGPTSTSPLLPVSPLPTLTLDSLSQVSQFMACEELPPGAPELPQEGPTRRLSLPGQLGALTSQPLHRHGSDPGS
Method in brief: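 In this thallium-flux screen, overnight-cultured U2OS cells bearing the channel are dye-loaded in darkness for an hour, rested 10 min at room temperature, and then monitored kinetically at 480/540 nm for two minutes post-stimulus.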

[13] = target: Cytochrome P450 3A4 (Homo sapiens) (UniProt P08684); test: Cytochrome P450 Family 3 Subfamily A Member 4 (CYP3A4) small molecule antagonists: luciferase reporter qHTS assay (AID 1671201); also: nearly all actives have a fitted effect of over 50% in size; also: potency is read from the fitted curve at half-maximal effect
Cytochrome P450 3A4 (Homo sapiens), sequence (P08684 whole entry, looked up): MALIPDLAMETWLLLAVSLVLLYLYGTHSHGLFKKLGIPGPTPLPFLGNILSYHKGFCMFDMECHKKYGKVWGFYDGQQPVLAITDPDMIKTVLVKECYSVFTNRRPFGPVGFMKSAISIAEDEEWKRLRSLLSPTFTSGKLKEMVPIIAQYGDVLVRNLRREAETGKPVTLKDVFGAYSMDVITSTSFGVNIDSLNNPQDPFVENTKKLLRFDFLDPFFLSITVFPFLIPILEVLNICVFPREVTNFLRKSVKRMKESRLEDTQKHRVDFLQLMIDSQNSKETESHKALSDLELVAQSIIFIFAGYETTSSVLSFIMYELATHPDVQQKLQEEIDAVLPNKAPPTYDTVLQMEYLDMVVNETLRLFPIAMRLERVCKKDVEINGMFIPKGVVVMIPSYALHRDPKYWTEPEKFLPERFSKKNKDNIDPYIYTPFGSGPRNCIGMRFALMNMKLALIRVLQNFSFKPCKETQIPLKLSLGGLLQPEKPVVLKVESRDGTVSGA
Method in brief: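 CYP3A4 activity was followed with a P450-Glo proluciferin substrate. Test compounds in DMSO were preincubated 10 min; NADPH regeneration then ran 1 h, and light output was read 20 min after detection reagent.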

[14] = target: Nuclear receptor subfamily 1 group I member 2 (Homo sapiens) (UniProt O75469); test: Human pregnane X receptor (PXR) small molecule agonists, qHTS assay (AID 1346982); also: nearly all actives have a fitted effect of over 35% in size; also: potency is read from the fitted curve at half-maximal effect
Nuclear receptor subfamily 1 group I member 2 (Homo sapiens), sequence (O75469 whole entry, looked up): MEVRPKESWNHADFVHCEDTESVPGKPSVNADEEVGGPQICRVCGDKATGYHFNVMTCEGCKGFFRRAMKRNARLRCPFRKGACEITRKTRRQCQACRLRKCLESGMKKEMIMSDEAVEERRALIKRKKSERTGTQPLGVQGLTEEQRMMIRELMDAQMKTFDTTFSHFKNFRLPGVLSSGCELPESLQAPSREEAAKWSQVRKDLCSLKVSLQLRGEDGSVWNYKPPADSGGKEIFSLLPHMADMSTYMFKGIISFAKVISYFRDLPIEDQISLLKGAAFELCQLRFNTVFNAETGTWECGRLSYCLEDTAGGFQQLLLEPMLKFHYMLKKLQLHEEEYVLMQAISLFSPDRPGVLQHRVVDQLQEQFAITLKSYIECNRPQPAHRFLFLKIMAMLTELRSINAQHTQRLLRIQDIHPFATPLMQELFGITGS
Method in brief: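 HepG2 PXR-Luc reporter line, 5% charcoal-stripped FBS; 5 hr pre-incubation, compound (DMSO) 24 hr at 37 C/5% CO2; ONE-Glo 30 min RT; luminescence read-out.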

[15] = target: Acetylcholinesterase (Homo sapiens) (UniProt P22303); test: Acetylcholinesterase (AChE) small molecule antagonists: colormetric cell-based qHTS assay (AID 1347395; calls by dose curve; also: nearly all actives have a fitted effect of over 30% in size; also: potency is read from the fitted curve at half-maximal effect)
Method in brief: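 After overnight attachment at 37 C, SH-SY5Y cells get 30 min compound exposure; detection cocktail (acetylthiocholine, DTNB) then incubates 90 min at 37 C, and absorbance reflects AChE-generated thiocholine.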

[16] = target: Cytochrome P450 2C19 (Homo sapiens) (UniProt P33261); test: Cytochrome P450 Family 2 Subfamily C Member 19 (CYP2C19) small molecule antagonists: luciferase reporter qHTS assay (AID 1671197); also: nearly all actives have a fitted effect of over 65% in size; also: potency is read from the fitted curve at half-maximal effect
Cytochrome P450 2C19 (Homo sapiens), sequence (P33261 whole entry, looked up): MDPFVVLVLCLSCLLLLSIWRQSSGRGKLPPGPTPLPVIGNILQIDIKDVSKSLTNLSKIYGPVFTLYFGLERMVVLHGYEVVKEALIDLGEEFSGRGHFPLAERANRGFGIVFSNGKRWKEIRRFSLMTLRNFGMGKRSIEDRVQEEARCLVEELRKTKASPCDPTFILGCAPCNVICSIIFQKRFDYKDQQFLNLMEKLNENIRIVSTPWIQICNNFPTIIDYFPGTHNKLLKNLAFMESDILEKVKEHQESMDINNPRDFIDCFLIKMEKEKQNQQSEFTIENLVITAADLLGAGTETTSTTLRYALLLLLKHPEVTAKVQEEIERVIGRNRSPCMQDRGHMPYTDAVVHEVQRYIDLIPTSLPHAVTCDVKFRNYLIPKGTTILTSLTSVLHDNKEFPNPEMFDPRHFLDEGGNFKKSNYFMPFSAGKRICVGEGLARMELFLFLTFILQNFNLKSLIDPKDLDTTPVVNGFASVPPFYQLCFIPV
Method in brief: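 Inhibition of CYP2C19 was scored from loss of luminescence in a P450-Glo proluciferin substrate assay, NADPH-started and run 1 h at 37C, with ketoconazole as positive control.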

[17] = target: Cytochrome P450 2C9 (Homo sapiens) (UniProt P11712); test: Cytochrome P450 Family 2 Subfamily C Member 9 (CYP2C9) small molecule antagonists: luciferase reporter qHTS assay (AID 1671198); also: nearly all actives have a fitted effect of over 50% in size; also: potency is read from the fitted curve at half-maximal effect
Cytochrome P450 2C9 (Homo sapiens), sequence (P11712 whole entry, looked up): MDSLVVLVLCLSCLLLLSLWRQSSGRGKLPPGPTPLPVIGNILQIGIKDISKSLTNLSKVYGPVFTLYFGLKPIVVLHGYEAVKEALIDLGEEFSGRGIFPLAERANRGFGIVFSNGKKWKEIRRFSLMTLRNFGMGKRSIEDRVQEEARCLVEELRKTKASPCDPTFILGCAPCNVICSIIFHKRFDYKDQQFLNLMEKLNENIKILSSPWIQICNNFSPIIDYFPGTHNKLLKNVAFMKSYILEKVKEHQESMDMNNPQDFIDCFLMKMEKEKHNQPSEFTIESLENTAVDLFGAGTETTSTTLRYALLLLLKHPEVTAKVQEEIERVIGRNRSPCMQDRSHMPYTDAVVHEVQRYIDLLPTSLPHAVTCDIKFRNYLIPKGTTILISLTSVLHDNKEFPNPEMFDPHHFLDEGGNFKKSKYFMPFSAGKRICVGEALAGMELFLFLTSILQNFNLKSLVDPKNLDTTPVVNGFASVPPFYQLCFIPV
Method in brief: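 CYP2C9 activity was measured with a P450-Glo proluciferin substrate. Enzyme–substrate mix was held with compound for 10 min at room temperature, then NADPH regeneration solution was added for 1 h at 37C. Luciferin product was read as luminescence.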

[18] = target: Nuclear receptor subfamily 1 group I member 2 (Rattus norvegicus) (UniProt Q9R1A7); test: Rat pregnane X receptor (rPXR) activation by small molecules, qHTS assay (AID 1346983); conditions: rPXR luciferase reporter cells, One-Glo luminescence, 24 h; max activation: active compounds read high; also: nearly all actives have a fitted effect of over 20% in size
Nuclear receptor subfamily 1 group I member 2 (Rattus norvegicus), sequence (Q9R1A7 whole entry, looked up): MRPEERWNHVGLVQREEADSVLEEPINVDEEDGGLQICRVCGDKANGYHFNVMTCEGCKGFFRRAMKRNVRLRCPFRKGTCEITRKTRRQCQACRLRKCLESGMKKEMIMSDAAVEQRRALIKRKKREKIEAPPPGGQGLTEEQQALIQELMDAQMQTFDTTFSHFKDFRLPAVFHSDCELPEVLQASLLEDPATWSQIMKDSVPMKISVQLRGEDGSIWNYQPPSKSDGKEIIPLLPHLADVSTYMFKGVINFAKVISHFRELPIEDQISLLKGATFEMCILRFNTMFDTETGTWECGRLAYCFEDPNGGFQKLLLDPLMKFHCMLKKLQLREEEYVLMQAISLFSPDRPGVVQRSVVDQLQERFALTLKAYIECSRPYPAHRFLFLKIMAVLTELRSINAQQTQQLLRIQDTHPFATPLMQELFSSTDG
Method in brief: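 Cell-based rPXR luciferase reporter assay, 2,000 cells per well, rested 5hr at 37 C before compound addition in DMSO, then 24 hr at 37 C. One-Glo reagent was added and luminescence read after 30 min at room temperature.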

[19] = target: Nuclear receptor subfamily 1 group I member 2 (Homo sapiens) (UniProt O75469); test: CYP3A4 induction through human pregnane X receptor (PXR) by small molecules, qHTS assay (AID 1346984); also: nearly all actives have a fitted effect of over 40% in size
Method in brief: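 HepG2-derived DPX-2 line carrying PXR plus a CYP3A4-promoter luciferase reporter; cells plated 5 hr, compound-exposed 24 hr at 37C. CYP3A4 activity probed with 3uM (final) Luciferin-IPA for 3hr, then luciferase read after One-Glo.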

[20] = target: Nuclear receptor subfamily 1 group I member 2 (Homo sapiens) (UniProt O75469); test: Human pregnane X receptor (PXR) activation by small molecules, qHTS assay (AID 1346985); also: nearly all actives have a fitted effect of over 40% in size
Method in brief: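 DPX-2 cells (HepG2 co-transfected with a PXR response element and a CYP3A4-promoter luciferase construct) were seeded at 2,000 per well, rested 5 hr at 37C, then exposed to DMSO-dissolved compounds for 24 hr. Activation was read as luciferase luminescence.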

Row | SMILES | Potency [1] | Potency [2] | Potency [3] | Potency [4] | Potency [5] | Potency [6] | Potency [7] | Potency [8] | Potency [9] | Potency [10] | Potency [11] | Potency [12] | Potency [13] | Potency [14] | Potency [15] | Potency [16] | Potency [17] | max activation [18] [%] | Potency [19] | Potency [20]
1 | O=Cc1ccc2c(c1)OCO2 | inactive | inactive | inactive | inactive | inactive | inactive | inactive | inactive | inactive | inactive | 31.3 µM (active) | inactive | inactive | – | – | – | – | – | – | –
2 | CNP(=O)(OC)Oc1ccc(C(C)(C)C)cc1Cl (stereo unspecified) | inactive | inactive | inactive | – | inactive | inactive | 79.6 µM (active) | 31.7 µM (active) | inactive | – | 35.6 µM (active) | inactive | inactive | 17.2 µM (active) | 71 µM (active) | 8.94 µM (active) | 35.6 µM (active) | – | – | –
3 | c1cc2ccc3cccc4ccc(c1)c2c34 | inactive | inactive | inactive | – | inactive | – | inactive | inactive | inactive | – | 0.564 µM (active) | inactive | – | 25.5 µM (active) | inactive | 16.7 µM (active) | 74.4 µM (active) | – | – | –
4 | C=CC(=O)OCC(C)O (stereo unspecified) | inactive | inactive | inactive | – | inactive | inactive | inactive | inactive | – | inactive | – | inactive | inactive | inactive | inactive | inactive | inactive | – | – | –
5 | COCC(C)N(C(=O)CCl)c1c(C)csc1C (stereo unspecified) | inactive | inactive | inactive | – | inactive | inactive | inactive | inactive | inactive | – | – | inactive | inactive | inactive | – | 6.33 µM (active) | – | -3.61 | inactive | inactive
6 | COP(=S)(Oc1cc(Cl)c(Br)cc1Cl)c1ccccc1 (stereo unspecified) | inactive | inactive | inactive | – | inactive | inactive | – | – | – | – | 15.9 µM (active) | inactive | 7.1 µM (active) | 24.3 µM (active) | 63.3 µM (active) | 0.224 µM (active) | 0.796 µM (active) | – | – | –
7 | C=CC(=O)NCNC(=O)C=C | inactive | inactive | inactive | – | inactive | inactive | inactive | inactive | inactive | 3.56 µM (active) | 46.5 µM (active) | inactive | inactive | 30.6 µM (active) | – | inactive | – | – | – | –
